Compound activity as filed in PubChem BioAssay.
Giardia FBPA inh = inhibitors of Giardia lamblia fructose-1,6-bisphosphate aldolase; Potency, µM (series often up to 59.6 µM), usual class: inhibitors; actives 0.71% (n = 290,000); purified Giardia FBPA; A8B2U2; AID 2451; also: nearly all actives have a fitted effect of over 55% in size
Target sequence (A8B2U2 whole entry, looked up): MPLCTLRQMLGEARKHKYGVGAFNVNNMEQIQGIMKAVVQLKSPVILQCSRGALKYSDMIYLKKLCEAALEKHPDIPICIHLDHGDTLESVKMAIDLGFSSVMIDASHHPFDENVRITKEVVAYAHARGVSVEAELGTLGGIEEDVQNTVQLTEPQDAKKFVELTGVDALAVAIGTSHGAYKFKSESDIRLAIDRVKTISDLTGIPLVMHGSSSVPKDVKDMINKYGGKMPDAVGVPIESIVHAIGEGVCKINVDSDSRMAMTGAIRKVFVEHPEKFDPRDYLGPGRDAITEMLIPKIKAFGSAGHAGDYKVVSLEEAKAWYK
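40 nM FBPA preincubated 10 min at RT with compound (up to 57.5 uM final), then substrate plus GAPDH/TPI/NAD/arsenate coupling and diaphorase/resazurin added. Fluorescence read after 20 min at RT, 525/598 nm.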
Pf growth 96h = inhibits malaria parasite growth, 96 h; Potency, µM (top dose mostly 28.7 µM), actives largely listed as inhibitors; actives 6.9% (n = 320,000); P. falciparum luciferase reporter growth, 96 h
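Two parasite generations (96 h, 37 C, 5% CO2) of compound exposure in infected erythrocytes (0.05% parasitemia, 2% hematocrit). Luciferase-reporter P. falciparum; decreased luminescence indicates inhibited growth, aimed at apicoplast-acting delayed death.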
Pf growth 48h = P. falciparum growth inhibition at 48 hours (one generation). P. falciparum luciferase growth in erythrocytes, 48 h. Potency, µM (titrated, usually from 28.7 µM), hits mostly inhibitors. actives 5.9% (n = 310,000)
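Growth was read as firefly luciferase luminescence after a 48 h, 37 C, 5% CO2 exposure of compounds to reporter-bearing P. falciparum cultures (0.1% parasitemia, 2% hematocrit final) in Albumax-supplemented RPMI 1640.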
Sm TGR block = inhibitors of Schistosoma mansoni thioredoxin glutathione reductase. Q962Y6. purified TGR, DTNB reduction, TNB absorbance 405 nm. Potency, µM (doses to about 114 µM), most hits filed as inhibitors. actives 3% (n = 360,000); also: nearly all actives have a fitted effect of over 60% in size
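TGR 20 nM + NADPH 100 uM (dispensed conc.), cpd preinc 15 min RT; start with NADPH (500 uM addition) then DTNB (15 mM addition). Kinetic TNB absorbance, 405 nm filter. Four-parameter Hill fit across titration.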
HCMV inh = inhibitors of human cytomegalovirus | activity change, negative = inhibition, % at 57.5 µM | HFF cells, HCMV-luciferase reporter, 72 h; hits give low values | actives 4.5% (n = 410,000); in the data active = activity change below about -60%; inconclusive = no clear call, values can overlap the other calls; inactive = above about -39%
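HFF cells seeded 16 h at 37C, treated with compounds, infected with luciferase-reporter HCMV at MOI 1 PFU/cell; luciferase read at 72 h post infection, normalized to buffer-only and Salinomycin controls.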
Of the large screens only hits and unclear results are named; the others gave an inactive call. Sampled rows, rich in hits. Any-hit rate of the full collection: about 14%. Unless noted, calls follow the shape of the dose curve; as a rule, active = well fitted curve in the direction sought with a large enough effect; inconclusive = small, poorly fitted or top-dose-only effect, or another doubt; inactive = no such curve, though single readings can be large; an effect the other way counts as inactive or inconclusive.

Oc1ccccc1CC=NC1CCCCC1	none (no result: Giardia FBPA inh, Pf growth 96h, Pf growth 48h, Sm TGR block)
CCN(CC)c1ccc2cc(-c3nc4ccccc4n3C)c(=O)oc2c1	HCMV inh -79 (no result: Pf growth 48h)
COCCn1c(=O)c(-c2cn(C)c3ccccc23)nc2cnc(Oc3ccccc3)nc21	none (no result: Pf growth 96h, Pf growth 48h, Sm TGR block, HCMV inh)
Cc1ccc(S(=O)(=O)N2CCN(c3ccnc4cc(Cl)ccc34)CC2)cc1C	Pf growth 48h inconclusive, HCMV inh inconclusive
COc1ccc(OC)c(NC(=O)NNC(=O)COc2ccc(F)cc2F)c1	none (no result: HCMV inh)
NC(=S)N/N=C1\CCOc2ccc(Cl)cc21	Pf growth 96h inconclusive, HCMV inh -103.6
CC1CN(C(=O)Nc2ccc(F)cc2F)CC(C)O1 (centres undefined)	none
COCCn1c(C)cc(O)c(C(c2ccc(Cl)cc2)N2CCN(c3ccccc3)CC2)c1=O (centres undefined)	Sm TGR block 2.8µM (no result: Giardia FBPA inh, Pf growth 96h, Pf growth 48h)
COc1ccccc1C(=O)NCCC(=O)NC1CCC(C)CC1 (centres undefined)	none (no result: Giardia FBPA inh)
CC/C(C)=N\N=C\c1c(O)n(CC)c2cc(C3=NNC(=O)CC3)ccc12	Pf growth 96h 10µM, Pf growth 48h inconclusive, Sm TGR block inconclusive (no result: HCMV inh)
CCc1ccccc1N(CC(=O)O)S(C)(=O)=O	Pf growth 96h 15µM
CCCCOc1ccc(C(=O)NCCc2ccccc2)cc1	Pf growth 96h 2.62µM
Cc1ccc([C@@H]2C[C@H]3[C@@H](CN2S(=O)(=O)c2ccc(Cl)cc2)C(=O)C[C@@H](c2cccc(Cl)c2)N3S(=O)(=O)c2ccc(C)cc2)cc1	none (no result: Giardia FBPA inh, Pf growth 96h, Pf growth 48h, Sm TGR block)
Cc1cc(OCC(=O)OCC(=O)Nc2cc(C(F)(F)F)ccc2N2CCOCC2)ccc1Cl	none
Cc1cc(C)c2cc(C(=O)Nc3ccccc3)[nH]c2c1	Pf growth 96h 8.3µM, Pf growth 48h inconclusive, HCMV inh inconclusive
CN(CC1CCCN(CCc2cccc(C(F)(F)F)c2)C1)C(=O)c1ccco1 (centres undefined)	none (no result: Giardia FBPA inh)
CC1=CC(c2ccccc2)n2nc(NC(=O)CCC(=O)O)nc2N1 (centres undefined)	Pf growth 96h inconclusive, Pf growth 48h inconclusive, Sm TGR block 13µM
Cn1c(COc2ccccc2)nnc1SCC(=O)Nc1ccc(N2CCOCC2)c(Cl)c1	Pf growth 96h 4.1µM, Pf growth 48h inconclusive (no result: HCMV inh)
Cc1ccc(N=C2NC(=O)CC(C(=O)Nc3cc(C(F)(F)F)ccc3Cl)S2)cc1 (centres undefined)	none (no result: Giardia FBPA inh, Pf growth 96h, Pf growth 48h)
CCCCCCCSc1cc(OC)c(CCN(C)C)cc1OC	Pf growth 96h 4.7µM, Pf growth 48h inconclusive
O=C(CSc1ncnc2nc[nH]c12)N1CCN(c2ccc(Cl)cc2)CC1	Pf growth 48h inconclusive, HCMV inh -69
Cc1c(C=NNc2ccccc2)[nH]c(=O)[nH]c1=O	none (no result: Giardia FBPA inh, Pf growth 96h, Pf growth 48h, Sm TGR block)
Cc1ccc(Cc2c(-c3cccc(Cl)c3)nc3c4ccccc4ccn23)cc1	none (no result: Giardia FBPA inh, Pf growth 96h, Pf growth 48h, Sm TGR block)
Cc1cc(/C=C(\C#N)C(=O)NCc2ccccc2)c(C)[nH]1	none (no result: Giardia FBPA inh, Pf growth 96h, Pf growth 48h, Sm TGR block)
CCN(CC)CCn1c(=N)n(CC(=O)c2ccc(C)cc2)c2ccccc21	Pf growth 48h 4.7µM
CC(=O)O[C@H]1C[C@@H]2OC3C=C(C)CCC3(C)[C@@]1(C)[C@@]21CO1 (some centres undefined)	HCMV inh -98 (no result: Giardia FBPA inh, Pf growth 96h, Pf growth 48h, Sm TGR block)
O=C(c1ccc(COc2c(F)c(F)c(F)c(F)c2F)o1)N1CCOCC1	Pf growth 96h 13.1µM, Sm TGR block inconclusive
COc1ccc(C)cc1Nc1n[n+](-c2ccccc2)c(-c2ccc(N(C)C)cc2)s1	Pf growth 96h 2.1µM, Pf growth 48h 2.6µM
CCCCNC(=O)O[C@@H]1C[C@@H]2CCN3C(=O)CCC[C@H]([C@H]1CC)[C@H]23	Pf growth 96h inconclusive
O=S(=O)(c1ccccc1F)N1CCC(Oc2ccc(-n3cnnn3)cc2)CC1	Pf growth 96h inconclusive, HCMV inh -62 (no result: Giardia FBPA inh)
Cc1cccc(NC(=O)c2ccc(C(=O)c3ccccc3)o2)c1	Pf growth 96h inconclusive (no result: Sm TGR block)
COC(=O)c1ccccc1NC(=O)c1noc2c1CSc1ccccc1-2	Sm TGR block 3.5µM (no result: Giardia FBPA inh, Pf growth 96h, Pf growth 48h)
CCOC(=O)[C@H]1[C@H]2COc3ccc(Cl)cc3[C@@H]2N2C(=O)CN(C)C(=O)[C@@]12C	Pf growth 96h inconclusive (no result: Giardia FBPA inh)
CC(=O)N1CCc2ccc(S(=O)(=O)Nc3ccccc3Cl)cc21	none
C=CCSC1=C(C#N)C(c2ccccc2C)CC(=O)N1 (centres undefined)	none
Cc1noc(C)c1NC(=O)Nc1ccc2c(c1)C(=O)N([C@H](C)CO)C[C@H](C)[C@@H](CN(C)S(=O)(=O)c1ccccc1)O2	none (no result: Giardia FBPA inh, Pf growth 96h, Pf growth 48h, Sm TGR block)
NCc1cc2c3c(c1)CCCN3CCC2	Giardia FBPA inh inconclusive, Pf growth 96h 7.4µM, Sm TGR block inconclusive
N#CC(=C(\N)Sc1ccccc1N)/C(C#N)=C(/N)Sc1ccccc1N	none (no result: Pf growth 96h, Pf growth 48h, Sm TGR block, HCMV inh)
CCOC(=O)c1c(-c2ccc(C)o2)csc1NC(=S)NC(=O)c1ccccc1Br	Pf growth 96h 7.4µM, Pf growth 48h 13µM, Sm TGR block inconclusive
CCOc1ccc(-c2ccc(NS(=O)(=O)c3cc(C)c(C)cc3C)cc2)nn1	HCMV inh -77 (no result: Giardia FBPA inh, Pf growth 96h, Pf growth 48h)
O=C(COc1ccc(Cl)cc1)Nc1cnn(Cc2c(Cl)cccc2Cl)c1	Pf growth 96h inconclusive
COc1ccc(C(=O)Cn2nnc(-c3ccccc3NC(=O)C3CC3)n2)cc1	Pf growth 96h inconclusive, Pf growth 48h 12µM
CC(C)N=C(NC#N)SCc1ccccc1	none
O=C(O)/C=C/c1cn(-c2ccccc2)nc1-c1ccccc1	Pf growth 96h 5.9µM, Sm TGR block inconclusive
